Assay results from PubChem BioAssay.
Values without a mark were called inactive. No rule for the calls is given here.

Each molecule was assayed against Pantothenate synthetase (Mycobacterium tuberculosis (strain ATCC 25618 / H37Rv)) (UniProt P9WIL5) (assay: Coupled enzyme confirmation of inhibitors against recombinant Mtb PanC (AID 375;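 also: 0% = full reaction with vehicle and 100% = no enzyme background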)). Settings: coupled enzyme assay; at 10 µM, stronger effect = higher value.
Sequence of Pantothenate synthetase (Mycobacterium tuberculosis (strain ATCC 25618 / H37Rv)) (P9WIL5 whole entry, looked up): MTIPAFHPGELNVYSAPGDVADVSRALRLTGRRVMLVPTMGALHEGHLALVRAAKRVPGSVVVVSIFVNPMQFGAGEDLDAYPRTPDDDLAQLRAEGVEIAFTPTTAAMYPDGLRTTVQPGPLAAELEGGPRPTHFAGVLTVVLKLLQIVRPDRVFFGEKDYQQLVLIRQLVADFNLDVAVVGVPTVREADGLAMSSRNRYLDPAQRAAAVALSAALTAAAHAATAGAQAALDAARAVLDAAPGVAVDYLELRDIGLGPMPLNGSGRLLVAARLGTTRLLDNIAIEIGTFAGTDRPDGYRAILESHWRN

Row | SMILES | inhibition [%]
1 | COC(=O)c1[nH]c2ccccc2c1NC(=O)CN1CCC(C(N)=O)(N2CCCCC2)CC1 | 0
2 | COC(=O)CCC(=O)Nc1cccc(Br)c1 | 0
3 | O=C(Nc1cccc(C(=O)N2CCOCC2)c1)c1cccnc1 | 0
4 | Cc1cc(C)nc(Sc2ccc3nnc(C(F)(F)C(F)(F)C(F)(F)F)n3n2)n1 | 6
5 | O=C(CN1C(=O)CC(c2ccco2)Sc2ccccc21)Nc1ccc2c(c1)OCCO2 (stereo unspecified) | 3
6 | CC(=O)c1c(C)[nH]c(C(=O)N2CCN(C(=O)c3ccco3)CC2)c1C | 0
7 | Cc1ccc(S(=O)(=O)NCCN2CCOCC2)cc1C | 3
8 | Cc1ccc(OCC2Cn3c(nc4c3c(=O)n(C)c(=O)n4C)O2)cc1 (stereo unspecified) | 0
9 | CSc1ccccc1NC(=O)c1cnc2n(c1=O)CCS2 | 7
10 | CCOc1ccc(NS(=O)(=O)c2ccc(OCC(=O)N3CCCC3)cc2)cc1 | 0
11 | COC(=O)c1ccc(CNC(=O)COc2ccccc2Br)o1 | 5
12 | C(=C\c1ccccc1)/CSc1nnc(-c2ccccn2)n1Cc1ccco1 | 5
13 | COCc1nnc(NC(=O)c2ccc(NC(C)=O)cc2)s1 | 2
14 | O=C(CN1C(=O)COc2ccccc21)NCCCN1CCN(Cc2ccccc2)CC1 | 0
15 | CN1CCN(CCCNC(=O)Cn2ncc3c4ccccc4n(C)c3c2=O)CC1 | 0
16 | O=C(NCc1cccnc1)C1c2ccccc2C(=O)N1Cc1ccco1 (stereo unspecified) | 1
17 | CCCS(=O)(=O)N1CCCC(C(=O)NC(C)c2ccc3c(c2)OCCO3)C1 (stereo unspecified) | 3
18 | COC(=O)c1ccc(C(=O)OC)c(NC(=O)Nc2ccc3c(c2)OCO3)c1 | 0
19 | COc1ccc(N(CC(=O)Nc2ccc(F)c(Cl)c2)S(=O)(=O)c2c(C)noc2C)cc1 | 11
20 | CC(=O)C1=C(C)Nc2ncnn2C1c1cccc(OCc2ccccc2)c1 (stereo unspecified) | 0
21 | CCOC(=O)CSc1nc2cc(C(=O)N3CCC(C(N)=O)CC3)ccc2c(=O)n1-c1ccccc1 | 0
